The results in this text go back to PubChem BioAssay AID736 (The Scripps Research Institute Molecular Screening Center, 2007).

Molecules are shown by their SMILES. The whole screen tested about 97,000 compounds, of which about 210 (0.22%) were called active. Rule as the data show it: active = inhibition above about 45%; inactive = the rest. This excerpt belongs to a sample that is enriched for actives.

Sequence of Sphingosine 1-phosphate receptor 2 (Homo sapiens) (O95136 whole entry, looked up): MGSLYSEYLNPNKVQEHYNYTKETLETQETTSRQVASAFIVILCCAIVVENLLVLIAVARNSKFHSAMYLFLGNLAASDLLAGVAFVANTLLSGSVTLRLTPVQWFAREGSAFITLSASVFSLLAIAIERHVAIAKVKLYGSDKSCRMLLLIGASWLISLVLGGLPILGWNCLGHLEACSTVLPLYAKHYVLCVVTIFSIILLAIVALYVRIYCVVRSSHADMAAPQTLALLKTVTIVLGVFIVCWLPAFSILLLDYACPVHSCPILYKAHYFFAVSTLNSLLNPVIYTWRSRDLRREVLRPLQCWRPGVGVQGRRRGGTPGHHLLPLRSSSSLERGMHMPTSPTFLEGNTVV

The experiment concerns the target Sphingosine 1-phosphate receptor 2 (Homo sapiens) (UniProt O95136). Description: blockers of S1P2 receptor signalling – cell-based, primary screen (AID 736).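 Also: CRE beta-lactamase reporter cells expressing human S1P2 stimulated with S1P; 0% = agonist at EC80 alone and 100% = agonist plus reference antagonist.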 As to conditions: cell-based S1P2 antagonist assay, at 5 µM, hits give high values.
For orientation: inhibition means the drop in the measured response relative to a control, in per cent. Regarding `COC(=O)CSc1nc(C)c2ccc(OC)cc2n1`, the inhibition was 7.81% (inactive).
To `c1cnc(Nc2nc(-c3ccc4ccccc4c3)cs2)nc1` belongs 10.4% (inactive).
On to `CCN(c1ccccc1)S(=O)(=O)c1ccc(C(=O)Nc2nccs2)cc1`, for which the inhibition is -3.2% (inactive).
As for `Cc1ccccc1-n1nc(C)c2cc(C(=O)NC3CC3)sc21`, the inhibition was 2.59% (inactive).
To `O=C(Nc1cccc2ncccc12)C(Cl)(Cl)Cl` belongs 7.55% (inactive); to `CCSc1nnc(NC(=O)c2ccc(C)cc2)s1`, 0.05% (inactive).
For `CCN(CC)C(=O)CSc1nnc(CNc2ccc(F)cc2)n1Cc1ccco1`, the inhibition was -21.8% (inactive).
To `COC(=O)CN(C(=S)Nc1ccc(Cl)cc1)C1CC(=O)N(c2ccc(OC)cc2)C1=O` (stereo unspecified) belongs 54.6% (active); to `O=C(Nc1ccc(Cl)cc1)c1ccsn1`, 11.1% (inactive).
In the case of `CCOc1ccc(-n2c(N)c(C(=O)NCC3CCCO3)sc2=S)cc1` (stereo unspecified), the inhibition is 1.44% (inactive).
For `Cc1nn(C(C)CC(=O)O)c(C)c1C` (stereo unspecified), the inhibition is -0.29% (inactive).
As to `CCN1CCCC1CNc1ncnc2c1[nH]c1ccc(F)cc12` (stereo unspecified), the inhibition is -0.72% (inactive).
`CC1CCN(C(=O)CN(c2ccc(Oc3ccccc3)cc2)S(C)(=O)=O)CC1`: the inhibition is -1.57% (inactive).
Consider `COc1ccc(N(CC(=O)N/N=C/c2cccc3c2OCCO3)S(=O)(=O)c2ccc(NC(C)=O)cc2)cc1`, for which the inhibition was 10.2% (inactive).
`Cc1ccc(S/C(=N\S(=O)(=O)c2ccc(Cl)cc2)c2ccccc2)cc1`: the inhibition was -10.2% (inactive).
Take `O=C(NCCCCCCNC(=O)NCc1ccco1)NCc1ccco1`: the inhibition is -14.7% (inactive).
As for `CCc1nnc(NC(=O)CSc2nc3ccccc3c(=O)n2CCCOC)s1`, the inhibition is 2.95% (inactive).
Turning to `Cc1cccc(C)c1OC(=O)CSc1nnc(-c2ccccc2)o1`, the inhibition was -20% (inactive).
Turning to `Cc1cc(=O)[nH]c(SCc2cccc(F)c2)n1`, the inhibition is -28.1% (inactive).
In the case of `Cc1c(C=O)c2ccccn2c1C(=O)c1ccncc1` it was -13% (inactive).
Consider `Cn1c(NN)nc2sc3c(c2c1=O)CCC3`, for which the inhibition was -7.52% (inactive).
In the case of `O=c1cc(CN2CCN(c3cccc(Cl)c3)CC2)c2cc3c(cc2o1)CCCC3` it was 2.36% (inactive); in that of `CS(=O)(=O)N1CCN(c2ccc(C(=O)NC3C4CC5CC(C4)CC3C5)cc2[N+](=O)[O-])CC1` (stereo unspecified), -2.62% (inactive); in that of `Cc1ccc(CN(C(=O)c2sc3ccccc3c2Cl)C2CCS(=O)(=O)C2)cc1` (stereo unspecified), 15.7% (inactive).
Consider `CCOC(=O)C1C(=O)NCC1c1ccccc1` (stereo unspecified), for which the inhibition is -4.06% (inactive).
For `O=C(Nc1ccccc1)c1nnsc1S(=O)(=O)c1ccc(Cl)cc1`, the inhibition is 61.4% (active).
`CCN(CC)C(=O)CSc1nc2ccccc2o1`: the inhibition was 3.55% (inactive).
In the case of `CCCCCCC(=O)Nc1nc(C)c(-c2csc(Nc3cc(Cl)ccc3OC)n2)s1`, the inhibition is 8.39% (inactive).
Take `CCN1CCN(CCCCOc2ccccc2F)CC1`: the inhibition was -15.3% (inactive).
In the case of `O=C1COc2ccc(NC(=O)N3CCN(c4ccc(F)cc4)CC3)cc2N1` it was 9.28% (inactive).
For the compound `CCC(C)NC(=O)c1ccccc1NC(=O)c1ccccc1N(C)S(C)(=O)=O` (stereo unspecified), the inhibition was -10.9% (inactive).
Consider `Fc1ccc(-n2c(Cc3ccccc3)nnc2SCc2nc(-c3ccc(Cl)cc3)no2)cc1`, for which the inhibition was -18.9% (inactive).
To `CCNC(=S)Nc1cccc(Cl)c1C` belongs 13.9% (inactive); to `CSc1nc(N(C)NC(=O)c2cccc(C)c2)c2ccccc2n1`, 5.9% (inactive); to `CC(=O)Nc1cc(C(=O)O)ccc1S(=O)(=O)c1ccc(Cl)cc1`, 3.81% (inactive).
Turning to `CC(=O)NNc1cc(=O)c2c(=O)n(C)c(=O)n(C)c2[nH]1`, the inhibition was 22.2% (inactive).
To `CCN(CC)Cc1csc2ccc(Br)cc12` belongs -1.56% (inactive); to `CC(C)NC(=O)NC(=O)COC(=O)c1ccc(NC(=O)CC#N)cc1`, -12.5% (inactive).
`CCOC(=O)C(C)n1cnc2sc(C)c(C)c2c1=O` (stereo unspecified): the inhibition is -21.8% (inactive).
As to `O=C(CSc1nnnn1-c1ccccc1)NCc1ccco1`, the inhibition was -4.03% (inactive).
`Cc1cc(C)cc(OCC(=O)Nc2nc3ccc([N+](=O)[O-])cc3s2)c1`: the inhibition is 4.48% (inactive).
To `Cc1ccc(CNC(=O)c2ccccc2CCc2ccccc2)cc1` belongs -23.4% (inactive).
`Cc1cc(-c2ccc(/C=N/n3cnnc3)o2)c([N+](=O)[O-])cc1C`: the inhibition was 1.7% (inactive).
In the case of `CCCCCCCC(=O)NC(Nc1ccccc1OC)C(Cl)(Cl)Cl` (stereo unspecified) it was -5.42% (inactive); in that of `O=c1cc(N2CCN(Cc3ccccc3)CC2)c(-c2ccccc2)n[nH]1`, 11.6% (inactive); in that of `COc1ccc(C(=O)Oc2cc(/C=N/NS(=O)(=O)c3ccc(C)cc3)ccc2OC)cc1`, 1.84% (inactive).
For the compound `Cc1cc2cc3c(N)[nH]nc3nc2cc1C`, the inhibition is 6.72% (inactive).
As for `Cn1nc([N+](=O)[O-])nc1Sc1ccc(C(C)(C)C)cc1`, the inhibition is 1.08% (inactive).
In the case of `COc1ccc(-c2noc(CSc3ccc(C)cc3)n2)cc1` it was 8.11% (inactive); in that of `C=CCNC(=O)c1csc(-c2ccccc2)n1`, 5.01% (inactive).
To `ONC(=Nc1ccccc1)c1ccccc1Cl` belongs -2.09% (inactive).
